Here are results for 39 targets from the supplement of paper PMC12819154, “High-throughput peptide-centric local stability assay extends protein–ligand identification to membrane proteins, tissues and bacteria” (Nature Structural & Molecular Biology, 2025).
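Note: lysate desalted by size exclusion to strip endogenous ATP, peptide intensities built from DIA-NN precursor signals, and peptides missing any value discarded before comparison.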

Sequence of UniProt P33030 (P33030 whole entry): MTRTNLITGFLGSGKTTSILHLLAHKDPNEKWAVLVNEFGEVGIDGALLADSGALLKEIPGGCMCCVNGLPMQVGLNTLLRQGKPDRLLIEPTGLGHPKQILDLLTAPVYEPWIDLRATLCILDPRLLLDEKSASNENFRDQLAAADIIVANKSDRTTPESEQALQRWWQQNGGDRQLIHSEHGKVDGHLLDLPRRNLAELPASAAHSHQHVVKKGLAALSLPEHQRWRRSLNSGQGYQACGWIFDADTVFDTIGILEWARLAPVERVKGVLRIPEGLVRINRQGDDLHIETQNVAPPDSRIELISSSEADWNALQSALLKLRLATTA
Sequence of UniProt P76034 (P76034 whole entry): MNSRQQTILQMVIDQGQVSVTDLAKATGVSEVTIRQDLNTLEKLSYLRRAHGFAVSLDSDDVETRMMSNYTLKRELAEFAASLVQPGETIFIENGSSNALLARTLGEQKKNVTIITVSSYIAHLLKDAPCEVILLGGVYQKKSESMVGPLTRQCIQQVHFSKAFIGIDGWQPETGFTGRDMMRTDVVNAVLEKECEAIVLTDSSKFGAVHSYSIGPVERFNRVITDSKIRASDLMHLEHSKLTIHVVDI
Sequence of UniProt P39399 (P39399 whole entry): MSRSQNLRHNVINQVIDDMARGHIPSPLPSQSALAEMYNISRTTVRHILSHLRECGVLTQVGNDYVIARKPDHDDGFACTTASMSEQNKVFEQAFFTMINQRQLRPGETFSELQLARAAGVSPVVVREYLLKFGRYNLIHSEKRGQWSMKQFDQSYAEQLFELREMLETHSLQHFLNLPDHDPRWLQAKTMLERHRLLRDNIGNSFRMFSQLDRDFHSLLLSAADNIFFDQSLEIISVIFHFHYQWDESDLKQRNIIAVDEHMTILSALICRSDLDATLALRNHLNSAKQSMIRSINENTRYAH
Sequence of UniProt P23862 (P23862 whole entry): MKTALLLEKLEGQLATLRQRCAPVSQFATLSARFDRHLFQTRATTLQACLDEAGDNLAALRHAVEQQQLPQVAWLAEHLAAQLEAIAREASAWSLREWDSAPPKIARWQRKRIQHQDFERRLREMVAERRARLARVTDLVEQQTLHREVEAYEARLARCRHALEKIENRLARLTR
Sequence of UniProt P39161 (P39161 whole entry): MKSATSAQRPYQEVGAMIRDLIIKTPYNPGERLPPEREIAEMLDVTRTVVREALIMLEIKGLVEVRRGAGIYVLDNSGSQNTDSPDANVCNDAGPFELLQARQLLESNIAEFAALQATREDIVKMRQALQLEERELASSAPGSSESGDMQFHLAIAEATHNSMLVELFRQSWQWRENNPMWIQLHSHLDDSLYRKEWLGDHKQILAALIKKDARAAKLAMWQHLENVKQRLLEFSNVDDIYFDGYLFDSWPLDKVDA
Sequence of UniProt P31802 (P31802 whole entry): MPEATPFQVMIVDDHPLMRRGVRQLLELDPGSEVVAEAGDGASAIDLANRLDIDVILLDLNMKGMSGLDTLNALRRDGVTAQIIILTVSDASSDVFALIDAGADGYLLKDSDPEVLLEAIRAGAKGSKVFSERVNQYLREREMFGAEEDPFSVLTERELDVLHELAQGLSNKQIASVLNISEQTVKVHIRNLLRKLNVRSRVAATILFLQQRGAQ
Sequence of UniProt P76043 (P76043 whole entry): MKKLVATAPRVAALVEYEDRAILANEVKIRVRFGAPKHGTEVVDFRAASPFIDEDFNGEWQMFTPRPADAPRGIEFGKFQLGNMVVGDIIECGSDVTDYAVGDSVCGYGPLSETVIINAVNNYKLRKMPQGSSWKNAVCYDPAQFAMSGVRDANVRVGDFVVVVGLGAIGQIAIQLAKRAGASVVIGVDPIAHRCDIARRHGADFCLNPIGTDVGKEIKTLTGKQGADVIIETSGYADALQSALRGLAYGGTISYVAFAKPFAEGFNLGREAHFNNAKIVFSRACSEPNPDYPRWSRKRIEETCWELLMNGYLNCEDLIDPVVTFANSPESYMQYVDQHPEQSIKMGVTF
Sequence of UniProt P33599 (P33599 whole entry): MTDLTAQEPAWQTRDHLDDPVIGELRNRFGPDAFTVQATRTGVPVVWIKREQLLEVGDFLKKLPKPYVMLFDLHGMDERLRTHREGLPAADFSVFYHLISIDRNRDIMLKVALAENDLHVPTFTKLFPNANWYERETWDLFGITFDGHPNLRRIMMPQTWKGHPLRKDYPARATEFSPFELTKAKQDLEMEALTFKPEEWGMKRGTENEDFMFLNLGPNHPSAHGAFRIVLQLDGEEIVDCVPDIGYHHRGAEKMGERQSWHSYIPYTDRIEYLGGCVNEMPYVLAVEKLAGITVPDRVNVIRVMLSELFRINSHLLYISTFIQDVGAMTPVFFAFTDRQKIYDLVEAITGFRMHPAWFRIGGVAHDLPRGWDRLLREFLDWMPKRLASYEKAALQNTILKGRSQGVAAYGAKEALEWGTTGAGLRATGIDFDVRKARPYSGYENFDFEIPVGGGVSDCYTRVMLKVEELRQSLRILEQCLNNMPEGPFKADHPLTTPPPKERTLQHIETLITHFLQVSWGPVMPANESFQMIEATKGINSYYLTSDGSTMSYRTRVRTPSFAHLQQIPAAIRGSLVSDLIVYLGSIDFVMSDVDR
Sequence of UniProt P76506 (P76506 whole entry): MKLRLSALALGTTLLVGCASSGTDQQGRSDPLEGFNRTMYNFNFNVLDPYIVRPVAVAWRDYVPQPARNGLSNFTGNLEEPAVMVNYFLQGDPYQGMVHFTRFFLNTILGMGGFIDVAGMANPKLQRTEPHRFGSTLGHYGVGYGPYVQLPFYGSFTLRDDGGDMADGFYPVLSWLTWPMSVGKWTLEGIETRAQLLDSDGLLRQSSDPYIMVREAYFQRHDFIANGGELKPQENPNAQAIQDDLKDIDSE
Sequence of UniProt P37326 (P37326 whole entry): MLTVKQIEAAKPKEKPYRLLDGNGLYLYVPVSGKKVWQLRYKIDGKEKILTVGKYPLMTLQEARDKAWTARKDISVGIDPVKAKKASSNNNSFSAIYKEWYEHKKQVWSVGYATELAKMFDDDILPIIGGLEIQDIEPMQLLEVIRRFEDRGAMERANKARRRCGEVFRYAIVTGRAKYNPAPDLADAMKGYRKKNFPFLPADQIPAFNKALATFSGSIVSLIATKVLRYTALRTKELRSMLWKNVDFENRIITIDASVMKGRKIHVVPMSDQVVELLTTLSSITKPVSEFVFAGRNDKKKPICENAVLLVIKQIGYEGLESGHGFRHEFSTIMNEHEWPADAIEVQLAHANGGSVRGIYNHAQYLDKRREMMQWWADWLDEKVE
Sequence of UniProt P21170 (P21170 whole entry): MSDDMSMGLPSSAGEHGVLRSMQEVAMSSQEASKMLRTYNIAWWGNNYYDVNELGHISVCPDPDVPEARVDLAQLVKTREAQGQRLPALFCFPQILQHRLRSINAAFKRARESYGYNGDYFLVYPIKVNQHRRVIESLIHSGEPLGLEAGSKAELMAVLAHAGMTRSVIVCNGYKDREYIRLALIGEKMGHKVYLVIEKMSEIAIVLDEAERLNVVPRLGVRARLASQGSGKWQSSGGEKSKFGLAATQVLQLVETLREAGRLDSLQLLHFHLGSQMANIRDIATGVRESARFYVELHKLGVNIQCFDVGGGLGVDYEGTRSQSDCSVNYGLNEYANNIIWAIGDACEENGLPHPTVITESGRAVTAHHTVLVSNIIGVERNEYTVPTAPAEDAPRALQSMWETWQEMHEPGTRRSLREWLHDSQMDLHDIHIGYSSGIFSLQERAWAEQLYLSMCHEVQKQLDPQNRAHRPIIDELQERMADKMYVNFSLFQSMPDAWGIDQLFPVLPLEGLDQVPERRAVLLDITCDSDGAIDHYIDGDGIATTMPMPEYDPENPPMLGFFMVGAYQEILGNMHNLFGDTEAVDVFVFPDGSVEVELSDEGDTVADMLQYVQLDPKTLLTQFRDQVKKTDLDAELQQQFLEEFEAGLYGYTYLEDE
Sequence of UniProt P16691 (P16691 whole entry): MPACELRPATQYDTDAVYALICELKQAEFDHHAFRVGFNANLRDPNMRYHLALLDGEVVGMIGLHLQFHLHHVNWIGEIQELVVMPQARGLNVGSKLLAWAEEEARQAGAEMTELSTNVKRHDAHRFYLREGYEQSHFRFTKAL
Sequence of UniProt P75785 (P75785 whole entry): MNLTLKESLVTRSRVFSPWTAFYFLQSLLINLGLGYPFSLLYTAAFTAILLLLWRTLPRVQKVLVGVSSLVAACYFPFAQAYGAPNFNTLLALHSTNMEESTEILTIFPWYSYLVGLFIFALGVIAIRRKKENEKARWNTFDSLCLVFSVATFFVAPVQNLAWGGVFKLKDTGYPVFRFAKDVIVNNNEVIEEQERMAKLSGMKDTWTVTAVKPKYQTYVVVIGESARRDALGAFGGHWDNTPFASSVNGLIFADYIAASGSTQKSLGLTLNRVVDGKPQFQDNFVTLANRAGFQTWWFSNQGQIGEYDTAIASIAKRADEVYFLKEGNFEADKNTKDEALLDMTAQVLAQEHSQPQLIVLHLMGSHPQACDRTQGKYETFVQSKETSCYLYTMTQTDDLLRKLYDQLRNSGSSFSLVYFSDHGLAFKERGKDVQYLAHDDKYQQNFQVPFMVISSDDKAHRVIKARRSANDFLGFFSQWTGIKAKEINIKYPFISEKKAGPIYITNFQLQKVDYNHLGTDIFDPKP
Sequence of UniProt P30176 (P30176 whole entry): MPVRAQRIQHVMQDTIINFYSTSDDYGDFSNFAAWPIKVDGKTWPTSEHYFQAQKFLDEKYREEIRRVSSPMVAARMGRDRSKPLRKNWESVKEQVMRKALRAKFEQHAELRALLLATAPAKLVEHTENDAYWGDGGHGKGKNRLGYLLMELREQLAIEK
Sequence of UniProt P52061 (P52061 whole entry): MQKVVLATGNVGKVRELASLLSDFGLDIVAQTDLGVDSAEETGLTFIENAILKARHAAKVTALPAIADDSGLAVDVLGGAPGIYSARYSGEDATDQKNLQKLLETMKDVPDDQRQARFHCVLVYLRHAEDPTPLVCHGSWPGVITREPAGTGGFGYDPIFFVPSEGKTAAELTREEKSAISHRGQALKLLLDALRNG

Compound in the assay: Nc1ncnc2c1ncn2[C@@H]1O[C@H](COP(=O)(O)OP(=O)(O)OP(=O)(O)O)[C@@H](O)[C@H]1O [adenosine 5'-triphosphate]
Kind of assay: log2 fold change of tryptic peptide abundance, ligand vs vehicle (limited proteolysis) (log2 ratio); higher = more trypsin-susceptible (destabilized). The conditions noted are these: ligand concentration: 5 mM; sample: E. coli desalted lysate; replicate design: treated before aliquoting. On the procedure:
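HT-PELSA: desalted E. coli K-12 BW25113 lysate (with 12 mM MgCl2) incubated with 5 mM ATP (pH 7) or water for 30 min at 25 C, then a 4 min trypsin pulse at 22 C. Peptides were quantified by DIA-MS (4 replicates). Value is the peptide log2 fold change (treated/control); negative = stabilized. Scale: negative = ligand-stabilized region.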
On to “UniProt P26612 (peptide sequence: TIHLGENYGNK, peptide start residue: 446)”, for which the log2 fold change was 0.945.

Regarding “UniProt P02359 (peptide sequence: FVNILMVDGK, peptide start residue: 26)”, the log2 fold change worked out at 0.921.

In the case of “UniProt P75785 (peptide sequence: SLGLTLNR, peptide start residue: 266)”, the log2 fold change is -0.884.

Consider “UniProt P24202 (peptide sequence: LKSRPDAVDLDPK, peptide start residue: 114)”, for which the log2 fold change worked out at 0.712.

Regarding “UniProt P76043 (peptide sequence: ACSEPNPDYPR, peptide start residue: 284)”, the log2 fold change was -1.41.

Consider “UniProt P11454 (peptide sequence: IELGEIDR, peptide start residue: 867)”, for which the log2 fold change was -1.19.

Take “UniProt P75767 (peptide sequence: VLSSLSSLGSR, peptide start residue: 24)”: the log2 fold change was -1.19.

For “UniProt P39399 (peptide sequence: AAGVSPVVVR, peptide start residue: 118)”, the log2 fold change was found to be 0.3.

“MurF (peptide sequence: VVALTGSSGK, peptide start residue: 102) (UniProt P11880)”: the log2 fold change was -1.5.

In the case of “UniProt P39161 (peptide sequence: QILAALIK, peptide start residue: 203)”, the log2 fold change is 0.746.

As to “UniProt P16691 (peptide sequence: VGFNANLRDPNMR, peptide start residue: 36)”, the log2 fold change was -0.259.

With “UniProt P37326 (peptide sequence: YNPAPDLADAMK, peptide start residue: 179)”, the log2 fold change was -0.342.

For “UniProt P39310 (peptide sequence: VWHAPDNFR, peptide start residue: 14)”, the log2 fold change is -0.8.

As to “UniProt P76177 (peptide sequence: KRIVQSPDVIPADSEAGR, peptide start residue: 179)”, the log2 fold change stood at 2.16.

On to “UniProt P0A9B6 (peptide sequence: SLQSLPWR, peptide start residue: 82)”, for which the log2 fold change was -0.912.

Consider “UniProt P75974 (peptide sequence: LIEDGTQR, peptide start residue: 178)”, for which the log2 fold change is 0.336.

In the case of “UniProt P76034 (peptide sequence: DAPCEVILLGGVYQKK, peptide start residue: 127)”, the log2 fold change was -0.81.

For “UniProt P00888 (peptide sequence: LLVVCGPCSIHDPETALEYARR, peptide start residue: 55)”, the log2 fold change stood at 0.547.

Turning to “UniProt P33030 (peptide sequence: TTPESEQALQR, peptide start residue: 157)”, the log2 fold change is -0.316.

For the target “UniProt P09147 (peptide sequence: REGDLPAYWADASKADR, peptide start residue: 292)”, the log2 fold change came to 0.627.

Take “UniProt P21170 (peptide sequence: TLLTQFR, peptide start residue: 619)”: the log2 fold change stood at 0.611.

Turning to “UniProt P31470 (peptide sequence: EGEGVTITNLR, peptide start residue: 74)”, the log2 fold change is -0.324.

For “UniProt P37617 (peptide sequence: DEQAAEEPQASR, peptide start residue: 113)”, the log2 fold change is 2.93.

For the target “UniProt Q47622 (peptide sequence: KMNADDVVFTFQR, peptide start residue: 117)”, the log2 fold change worked out at 1.14.

With “UniProt P30015 (peptide sequence: TGDTPAQER, peptide start residue: 132)”, the log2 fold change was -2.26.

“UniProt P31475 (peptide sequence: AHLNTLMAEMAALKENFRR, peptide start residue: 132)”: the log2 fold change is 0.66.

Turning to “UniProt P09053 (peptide sequence: ILAEEIERAWAESH, peptide start residue: 404)”, the log2 fold change was -0.817.

With “UniProt P23847 (peptide sequence: MAEMIQADWAK, peptide start residue: 392)”, the log2 fold change is -0.859.

As to “UniProt P0ADZ7 (peptide sequence: DFVAAVLPK, peptide start residue: 96)”, the log2 fold change was -0.282.

“UniProt P36683 (peptide sequence: EALGLPHSDVFR, peptide start residue: 359)”: the log2 fold change amounted to 0.334.

For the target “UniProt P15034 (peptide sequence: QNLTAPATMIDWRPVVHEMR, peptide start residue: 155)”, the log2 fold change is -0.448.

Regarding “UniProt P30176 (peptide sequence: LVEHTENDAYWGDGGHGK, peptide start residue: 123)”, the log2 fold change was -0.814.

As to “UniProt P31802 (peptide sequence: GMSGLDTLNALRR, peptide start residue: 64)”, the log2 fold change was found to be 0.209.

For the target “UniProt P27278 (peptide sequence: TFMSISGAQIR, peptide start residue: 202)”, the log2 fold change was -2.94.

On to “UniProt P33599 (peptide sequence: QDLEMEALTFKPEEWGMKR, peptide start residue: 186)”, for which the log2 fold change was -1.6.

As to “UniProt P17888 (peptide sequence: TNYAVSGER, peptide start residue: 188)”, the log2 fold change was -1.98.

For the target “UniProt P52061 (peptide sequence: FHCVLVYLR, peptide start residue: 118)”, the log2 fold change is -0.642.

Regarding “UniProt P76506 (peptide sequence: SDPLEGFNR, peptide start residue: 29)”, the log2 fold change stood at 0.294.

Turning to “UniProt P23862 (peptide sequence: KRIQHQDFER, peptide start residue: 111)”, the log2 fold change is 1.03.
